Values joined by “and” are separate entries in the source; they are usually repeats but may differ in a detail not shown here. Equal values may be shown once. Compounds without any hit were thinned out: in the full panel of roughly 79,000, 15% have a hit. Where a structure was tested more than once in an assay, its records may differ in their call. Active and inactive are the calls of the source. No stated cut-off is given here; in the data, active means growth inhibition above about 70%; inactive means the rest.

The record followed here is PubChem BioAssay (NCI).

The nature of test [1]: NCI Yeast Anticancer Drug Screen. Data for the rad50 strain (AID 155).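 Further: 0% = growth of vehicle-only cultures of the same strain.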 As to conditions: S. cerevisiae rad50 strain growth inhibition, stronger effect = higher value. In short, it runs like this:
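Genetically altered yeast (DNA repair pathway); compound treatment; growth inhibition vs vehicle ctrl.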

Test [2] is described as follows: NCI Yeast Anticancer Drug Screen. Data for the mec2-1 strain (AID 157). Conditions: S. cerevisiae mec2-1 strain, stronger effect = higher value. Summed up:
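Using mec2-1 yeast: add compound, measure growth, express inhibition versus vehicle-treated cultures.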

Test [3] can be described thus: NCI Yeast Anticancer Drug Screen. Data for the sgs1 mgt1 strain (AID 161).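 Further: 0% = growth of cultures given vehicle only.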 Conditions: S. cerevisiae sgs1 mgt1 strain, stronger effect = higher value. In short, it runs like this:
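Percent growth inhibition was derived by comparing compound-exposed mutant yeast with vehicle-exposed cultures. The strain carries alterations in DNA damage repair.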

A short description of test [4]: NCI Yeast Anticancer Drug Screen. Data for the cln2 rad14 strain (AID 165).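 Further: 0% = growth equal to vehicle treated cultures.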 Conditions: S. cerevisiae cln2 rad14 strain, stronger effect = higher value. In short, it runs like this:
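Yeast strain cln2 rad14, bearing defects in cell cycle control and DNA repair, serves as the test system; values reflect growth inhibition compared with vehicle.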

Test [5] can be described thus: NCI Yeast Anticancer Drug Screen. Data for the bub3 strain (AID 167). As to conditions: S. cerevisiae bub3 mutant strain, stronger effect = higher value. Summed up: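 Yeast carrying a defined mutation is treated with each compound, and growth is compared with that of vehicle-exposed cells to give inhibition.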
Test [6] in a line: NCI Yeast Anticancer Drug Screen. Data for the mlh1 rad18 strain (AID 175). As to conditions: S. cerevisiae mlh1 rad18 strain growth inhibition, stronger effect = higher value. Summed up:
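Steps: expose repair-defective yeast to compound; measure growth; express inhibition against vehicle-treated controls.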

Where [7] appears, read: at 5.0 µM (retest, dose inferred, filed as 0.5).
Setting [8] is: at 50.0 µM (retest, dose inferred, filed as 5.0).

`Nc1ccc2c3c(cccc13)C(=O)N(CCCBr)C2=O`: the growth inhibition in test [1] (setting [7]) is 9% (inactive); in test [1] (setting [8]), 98% (active); in test [1] (at 50.0 µM) it was 92.9% (active); in test [2] (setting [7]) it was -5% (inactive); in test [2] (setting [8]), 67% (inactive); in test [2] (at 50.0 µM) it was 0.7% (inactive). Further, the growth inhibition in test [3] (setting [7]) was -17% (inactive); in test [3] (setting [8]), 80% (active); in test [3] (at 50.0 µM), 55.4% (inactive); in test [4] (setting [7]), 16% (inactive); in test [4] (setting [8]), 88% (active); in test [4] (at 50.0 µM), 45.1% (inactive). In addition, the growth inhibition is 6% (inactive) in test [5] (setting [7]); 78% (active) in test [5] (setting [8]); 5.15% (inactive) in test [5] (at 50.0 µM); 32% (inactive) in test [6] (setting [7]); 94% (active) in test [6] (setting [8]); 82.8% (active) in test [6] (at 50.0 µM).

For `CN(C)c1ccc(/C=C/c2sc3ccccc3[n+]2C)cc1`, the growth inhibition in test [1] (setting [7]) is -39% (inactive) and 14% (inactive); in test [1] (setting [8]), 99% (active) and 98% (active); in test [1] (at 50.0 µM) it was 99.2% (active); in test [2] (setting [7]), -16% (inactive) and 49% (inactive); in test [2] (setting [8]) it was 99% (active); in test [2] (at 50.0 µM), 99.2% (active) and 99.4% (active). The growth inhibition was -2% (inactive) and 16% (inactive) in test [3] (setting [7]); 72% (active) and 99% (active) in test [3] (setting [8]); 99.5% (active) and 99.4% (active) in test [3] (at 50.0 µM); -2% (inactive) and 13% (inactive) in test [4] (setting [7]); 99% (active) and 98% (active) in test [4] (setting [8]); 98.8% (active) and 99.3% (active) in test [4] (at 50.0 µM). In addition, the growth inhibition in test [5] (setting [7]) is 12% (inactive) and -4% (inactive); in test [5] (setting [8]), 99% (active); in test [5] (at 50.0 µM) it was 99.4% (active) and 99.3% (active); in test [6] (setting [7]), 7% (inactive) and 22% (inactive); in test [6] (setting [8]), 99% (active); in test [6] (at 50.0 µM), 99.3% (active) and 99.2% (active).

For the molecule `N#CC1(C2SCCS2=O)C2=C(C(=O)c3ccccc3C2=O)N2CCCC21` (stereo unspecified), the growth inhibition in test [1] (setting [7]) is 17% (inactive); in test [1] (setting [8]), 56% (inactive); in test [1] (at 50.0 µM), 76.8% (active); in test [2] (setting [7]), 14% (inactive); in test [2] (setting [8]), 49% (inactive); in test [2] (at 50.0 µM), 77.2% (active). Moreover, the growth inhibition in test [3] (setting [7]) is 23% (inactive); in test [3] (setting [8]) it was 67% (inactive); in test [3] (at 50.0 µM) it was 83.8% (active); in test [4] (setting [7]), 14% (inactive); in test [4] (setting [8]) it was 40% (inactive); in test [4] (at 50.0 µM), 43.2% (inactive). Moreover, the growth inhibition is 33% (inactive) in test [5] (setting [7]); 80% (active) in test [5] (setting [8]); 70.2% (active) in test [5] (at 50.0 µM); 17% (inactive) in test [6] (setting [7]); 67% (inactive) in test [6] (setting [8]); 89.9% (active) in test [6] (at 50.0 µM).

Consider `O=c1cc[nH]cc1`, for which the growth inhibition in test [1] (setting [7]) is 2% (inactive); in test [1] (setting [8]), 14% (inactive); in test [1] (at 50.0 µM), 7.55% (inactive) and 26.5% (inactive); in test [2] (setting [7]), -3% (inactive); in test [2] (setting [8]) it was -7% (inactive); in test [2] (at 50.0 µM), -8.8% (inactive) and 56.6% (inactive). Besides, the growth inhibition in test [3] (setting [7]) was -5% (inactive); in test [3] (setting [8]), 2% (inactive); in test [3] (at 50.0 µM) it was 2.3% (inactive) and 16.9% (inactive); in test [4] (setting [7]), 3% (inactive); in test [4] (setting [8]) it was 5% (inactive); in test [4] (at 50.0 µM), 1% (inactive) and 24.7% (inactive). For the same molecule, the growth inhibition in test [5] (setting [7]) was 1% (inactive); in test [5] (setting [8]), -6% (inactive); in test [5] (at 50.0 µM) it was 12.3% (inactive) and 23.3% (inactive); in test [6] (setting [7]), 0% (inactive); in test [6] (setting [8]), 6% (inactive); in test [6] (at 50.0 µM) it was -7.05% (inactive) and 81.5% (active).

Consider `O=C(Nc1cccc2c(OC(=O)C(Cl)Cl)c(N=Nc3ccc(S(=O)(=O)Nc4nccs4)cc3)cc(N=Nc3ccc(S(=O)(=O)Nc4nccs4)cc3)c12)C(Cl)Cl` (tested in a mixture with another compound), for which the growth inhibition in test [1] (setting [7]) is 93% (active) and 21% (inactive); in test [1] (setting [8]) it was 6% (inactive) and 87% (active); in test [1] (at 50.0 µM) it was 71.8% (active) and 25.1% (inactive); in test [2] (setting [7]), 95% (active) and 10% (inactive); in test [2] (setting [8]), 39% (inactive) and 90% (active); in test [2] (at 50.0 µM), 62% (inactive) and 38.1% (inactive). In addition, the growth inhibition in test [3] (setting [7]) was 94% (active) and 19% (inactive); in test [3] (setting [8]), 29% (inactive) and 88% (active); in test [3] (at 50.0 µM), 67.2% (inactive) and 18.3% (inactive); in test [4] (setting [7]), 93% (active) and 29% (inactive); in test [4] (setting [8]), 34% (inactive) and 88% (active); in test [4] (at 50.0 µM), 56.5% (inactive) and 31.9% (inactive). Further, the growth inhibition was 90% (active) and 22% (inactive) in test [5] (setting [7]); 41% (inactive) and 88% (active) in test [5] (setting [8]); 50.2% (inactive) and 47.1% (inactive) in test [5] (at 50.0 µM); 85% (active) and 35% (inactive) in test [6] (setting [7]); -14% (inactive) and 83% (active) in test [6] (setting [8]); 81.3% (active) and 39.8% (inactive) in test [6] (at 50.0 µM).

Take `CC(C)=CCC(O)C1=CC(=O)c2c(O)ccc(O)c2C1=O` (stereo unspecified): the growth inhibition is 44% (inactive) in test [1] (setting [7]); 59% (inactive) in test [1] (setting [8]); 9.15% (inactive) and 87.9% (active) and 4.05% (inactive) in test [1] (at 50.0 µM); 46% (inactive) in test [2] (setting [7]); 66% (inactive) in test [2] (setting [8]); 15.9% (inactive) and 90.7% (active) and 54.8% (inactive) in test [2] (at 50.0 µM). Further, the growth inhibition is 43% (inactive) in test [3] (setting [7]); 92% (active) in test [3] (setting [8]); 12.4% (inactive) and 91.5% (active) and 30.6% (inactive) in test [3] (at 50.0 µM); 59% (inactive) in test [4] (setting [7]); 94% (active) in test [4] (setting [8]); 16.1% (inactive) and 89.1% (active) and 33.1% (inactive) in test [4] (at 50.0 µM). In addition, the growth inhibition in test [5] (setting [7]) was 62% (inactive); in test [5] (setting [8]), 87% (active); in test [5] (at 50.0 µM), 22.6% (inactive) and 88% (active) and 36.5% (inactive); in test [6] (setting [7]), 43% (inactive); in test [6] (setting [8]), 60% (inactive); in test [6] (at 50.0 µM), 26.6% (inactive) and 85.2% (active) and 9.65% (inactive).

On to `COc1cc(O)ccc1C(=S)SC`, for which the growth inhibition in test [1] (setting [7]) is 6% (inactive); in test [1] (setting [8]) it was 78% (active); in test [1] (at 50.0 µM), 85% (active); in test [2] (setting [7]), 1% (inactive); in test [2] (setting [8]) it was 18% (inactive); in test [2] (at 50.0 µM), 29.6% (inactive). Further, the growth inhibition was 5% (inactive) in test [3] (setting [7]); 66% (inactive) in test [3] (setting [8]); 42.5% (inactive) in test [3] (at 50.0 µM); 0% (inactive) in test [4] (setting [7]); 29% (inactive) in test [4] (setting [8]); 9% (inactive) in test [4] (at 50.0 µM). The growth inhibition in test [5] (setting [7]) is -5% (inactive); in test [5] (setting [8]), 33% (inactive); in test [5] (at 50.0 µM), -6.9% (inactive); in test [6] (setting [7]), 12% (inactive); in test [6] (setting [8]), 87% (active); in test [6] (at 50.0 µM), 30.9% (inactive).
